Laboratory results as given in the supplement of paper PMC12645437, “Orthogonal IMiD-Degron Pairs Induce Selective Protein Degradation in Cells” (ACS Chemical Biology, 2025).
In all, about 8,300 sequences were measured (“log2 fold change of degron read counts, EGFP-low vs EGFP+ sorted cells (limma voom), compound-induced degradation”: median about -1.1, highest 2% from about 3.2 on). Only a selection was taken, and the highest values are over-represented in it overall.

T1: CRBN, Q96SW2
T1 chain: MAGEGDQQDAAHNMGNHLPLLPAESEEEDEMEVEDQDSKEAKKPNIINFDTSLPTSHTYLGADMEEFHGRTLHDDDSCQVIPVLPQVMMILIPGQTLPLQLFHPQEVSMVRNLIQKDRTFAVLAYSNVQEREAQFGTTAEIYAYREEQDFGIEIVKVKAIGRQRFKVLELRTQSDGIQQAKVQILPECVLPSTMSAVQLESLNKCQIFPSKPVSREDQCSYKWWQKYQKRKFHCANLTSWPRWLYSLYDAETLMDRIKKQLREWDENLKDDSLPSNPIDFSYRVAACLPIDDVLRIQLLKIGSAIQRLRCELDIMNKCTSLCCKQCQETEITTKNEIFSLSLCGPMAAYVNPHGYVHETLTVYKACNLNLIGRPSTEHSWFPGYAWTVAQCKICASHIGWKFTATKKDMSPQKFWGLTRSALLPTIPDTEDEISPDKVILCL


Molecular target: T1, CRBN, Q96SW2
Test: log2 fold change of degron read counts, EGFP-low vs EGFP+ sorted cells (limma voom), compound-induced degradation; higher = more compound-induced degradation of the degron-EGFP fusion; degrons are variants of IKZF1/3 zinc finger 2; compound dose not given here
Settings: Jurkat, 18 h
[1] = compound: compound 19 (5-tert-butyl-thalidomide)
[2] = compound: compound 22 (5-morpholino-thalidomide)
[3] = compound: compound 33 (diphenyl IMiD analogue)
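Also: pooled lentiviral library of zinc finger degron-EGFP fusions in mCherry-positive Jurkat cells, FACS-sorted after compound exposure, with degron abundance counted by next-generation sequencing.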

| Sequence | log2 fold change of degron read counts [1] | log2 fold change of degron read counts [2] | log2 fold change of degron read counts [3] | log2 fold change of degron read counts (compound: thalidomide) |
| --- | --- | --- | --- | --- |
| FHCEICGRPFTQKGNLLRHIKL [46F_47H_49E_50I_52G_53R_54P_55F_67L_, Q9UKT9] | 1.69 | 0.386 | 0.306 | -0.468 |
| FTCSVCGHSFTQKGNLLRHIKL [46F_47T_49S_50V_52G_53H_54S_55F_67L_, Q9UKT9] | -2.98 | -3.17 | -2.89 | -2.9 |
| FWCEVCGADFTQKGNLLRHIKL [46F_47W_49E_50V_52G_53A_54D_55F_67L_, Q9UKT9] | -0.303 | 0.852 | -0.582 | -1.26 |
| FYCEVCGALFTQKGNLLRHIKL [46F_47Y_49E_50V_52G_53A_54L_55F_67L_, Q9UKT9] | 3.18 | 3.03 | 2.24 | 0.431 |
| FECEVCGARFTQKGNLLRHIKL [46F_47E_49E_50V_52G_53A_54R_55F_67L_, Q9UKT9] | 1.13 | -0.689 | 1.27 | 3.29 |
| FYCEVCGARFTQKGNLLRHIKL [46F_47Y_49E_50V_52G_53A_54R_55F_67L_, Q9UKT9] | 3.84 | 3.8 | 2.26 | 1.95 |
| FYCEVCGADFTQKGNLLRHIKL [46F_47Y_49E_50V_52G_53A_54D_55F_67L_, Q9UKT9] | 0.695 | 1.02 | 0.125 | -1.36 |
| FDCEVCGARFTQKGNLLRHIKL [46F_47D_49E_50V_52G_53A_54R_55F_67L_, Q9UKT9] | 3.09 | 1.52 | 0.571 | 2.08 |
| FFCEVCGARFTQKGNLLRHIKL [46F_47F_49E_50V_52G_53A_54R_55F_67L_, Q9UKT9] | 3.78 | 3.71 | 1.69 | 2.19 |
| FICEVCGARFTQKGNLLRHIKL [46F_47I_49E_50V_52G_53A_54R_55F_67L_, Q9UKT9] | 0.108 | 2.04 | 1.51 | 2.6 |
| FFCEVCGALFTQKGNLLRHIKL [46F_47F_49E_50V_52G_53A_54L_55F_67L_, Q9UKT9] | 2.55 | 2.63 | 1.79 | 0.407 |
| FWCEVCGALFTQKGNLLRHIKL [46F_47W_49E_50V_52G_53A_54L_55F_67L_, Q9UKT9] | 2.17 | 2.69 | 1.86 | -0.0715 |
| FCCEVCGARFTQKGNLLRHIKL [46F_47C_49E_50V_52G_53A_54R_55F_67L_, Q9UKT9] | 3.05 | 3.02 | 1.45 | 2.9 |
| FWCEVCGARFTQKGNLLRHIKL [46F_47W_49E_50V_52G_53A_54R_55F_67L_, Q9UKT9] | 3.36 | 3.82 | 1.63 | 1.59 |
| FLCEVCGAEFTQKGNLLRHIKL [46F_47L_49E_50V_52G_53A_54E_55F_67L_, Q9UKT9] | 0.493 | -1.2 | 0.235 | 1.01 |
| FYCPICGRSFTQKGNLLRHIKL [46F_47Y_49P_50I_52G_53R_54S_55F_67L_, Q9UKT9] | -1.81 | -2.36 | -1.67 | -2.4 |
| FHCNQCGHYFTQKGNLLRHIKL [46F_47H_49N_50Q_52G_53H_54Y_55F_67L_, Q9UKT9] | -2.17 | -2.71 | -2.16 | -1.62 |
| FYCPICGRMFTQKGNLLRHIKL [46F_47Y_49P_50I_52G_53R_54M_55F_67L_, Q9UKT9] | -0.787 | -1.23 | -0.675 | -1.57 |
